From PubChem BioAssay (Tox21)
Inconclusive results are not listed. Entries that show only a call come without a potency. Calls of active or inactive are those of the source. The call rests on the fitted dose curve; in most records, active means well fitted curve in the direction sought with a large enough effect in the repeat runs; inconclusive means weak or mixed curves; inactive means no such curve, though single readings can be large; an effect the other way counts as inactive or inconclusive.

System: not listed separately
Test: Caspase-3/7 induction in CHO-K1 cells by small molecules, qHTS assay (AID 1346980); further: nearly all actives have a fitted effect of over 15% in size
Details: CHO-K1 caspase-3/7 induction, Caspase-Glo luminescence, 17 h; series mostly up to 92.4 µM
Method in brief: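 Wild-type cells were seeded at 1,500 per well and settled 5 hr at 37 C, 5% CO2, then exposed to DMSO-dissolved compounds for 17 hr. Caspase-Glo 3/7 reagent was added, and luminescence was read after 30min at room temperature.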

SMILES	caspase-3/7 activation	outcome
Cc1cc(C)c(N=Nc2c(O)c(S(=O)(=O)O)cc3cc(S(=O)(=O)O)ccc23)cc1C	-0.604% [at 8.39 µM] (inactive)	–
c1ccc(Cc2ccccc2)cc1	–	inactive
CC1(C)[C@@H]2CC[C@@]1(C)[C@H](O)C2	–	inactive
O=C(CO)[C@@H](O)[C@H](O)[C@@H](O)CO	–	inactive
CC1(C)OC[C@@H](COC(=O)CCc2ccc(OC[C@@H](O)CNCCNC(=O)N3CCOCC3)cc2)O1	–	inactive
O=C(CO)[C@@H](O)[C@H](O)[C@H](O)CO	–	inactive
O=[N+]([O-])c1cncn1CCN1CCOCC1	–	inactive
CC(C)=CCC/C(C)=C/C#N	–	inactive
Cc1ccccc1N=C(N)N=C(N)N	–	inactive
Nc1ccn([C@@H]2O[C@H](CO)[C@@H](O)[C@@H]2O)c(=O)n1	–	inactive
CC(C)c1ccc2ncccc2c1	–	inactive
CCC(C(=O)NC(=O)NC(C)=O)c1ccccc1 (centres undefined)	–	inactive
CCC(=O)OCc1ccccc1	–	inactive
CC(C)(CCC(=O)O)C(=O)O	–	inactive
CC(=O)c1cnccn1	–	inactive
O=S(=O)(O)c1cccc2c(S(=O)(=O)O)cccc12	–	inactive
COCCOCC(OC)OC	–	inactive
NC(=O)Cc1cccc2ccccc12	–	inactive
O=C(c1ccccc1)C1(O)CCCCC1	–	inactive

SMILES	caspase-3/7 activation	outcome
CCN(C=O)CC	–	inactive
O=C1CCCCCCCCCCCCCCO1	–	inactive
CC1=NS(=O)(=O)c2cc(Cl)ccc2N1	–	inactive
CC(C)C1CCC(O)CC1 (centres undefined)	–	inactive
C=CCOCC(O)CO (centres undefined)	–	inactive
CCCCOC(=O)CCC(C)=O	–	inactive
CCOc1c(N2CCOCC2)cnn(C)c1=O	–	inactive
C1CCC2(CCCCO2)OC1	–	inactive
CC(C)[C@H]1CC[C@@H](C)CC1=O	–	inactive
c1ccc(CCc2ccccc2)cc1	–	inactive
CCOC(=O)CCC(=O)OCC	–	inactive
COC(=O)Nc1ccc(Cl)c(Cl)c1	–	inactive
C=C(C)C(=O)OCCOCCOCCOCCOC(=O)C(=C)C	–	inactive
CNCCO	–	inactive
CC1=CCC(O)(C(C)C)CC1 (centres undefined)	–	inactive
CC12CCC(C(=O)C1=O)C2(C)C (centres undefined)	–	inactive
O=CN(CCO)CCO	–	inactive
CC(=O)C1CCCCC1=O (centres undefined)	–	inactive
CN1C(C)(C)CC(O)CC1(C)C	–	inactive

System: not listed separately
Test: Caspase-3/7 induction in HepG2 cells by small molecules, qHTS cell viability counter screen (AID 1346981); further: nearly all actives have a fitted effect of over 30% in size
Details: CellTiter-Fluor fluorescence, 17 h; series mostly up to 92.4 µM
Method in brief: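 Multiplexed with the caspase-3/7 assay: HepG2 cells, 16 hr compound treatment, CellTiter-Fluor viability detection by fluorescence.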

SMILES	activity change, negative = cytotoxicity	Potency
Cc1cc(C)c(N=Nc2c(O)c(S(=O)(=O)O)cc3cc(S(=O)(=O)O)ccc23)cc1C	-13.8% [at 8.39 µM] (inactive)	–
c1ccc(Cc2ccccc2)cc1	–	inactive
CC1(C)[C@@H]2CC[C@@]1(C)[C@H](O)C2	–	inactive
O=C(CO)[C@@H](O)[C@H](O)[C@@H](O)CO	–	inactive
CC1(C)OC[C@@H](COC(=O)CCc2ccc(OC[C@@H](O)CNCCNC(=O)N3CCOCC3)cc2)O1	–	inactive
O=C(CO)[C@@H](O)[C@H](O)[C@H](O)CO	–	inactive
O=[N+]([O-])c1cncn1CCN1CCOCC1	–	inactive
CC(C)=CCC/C(C)=C/C#N	–	inactive
Cc1ccccc1N=C(N)N=C(N)N	–	inactive
Nc1ccn([C@@H]2O[C@H](CO)[C@@H](O)[C@@H]2O)c(=O)n1	–	inactive
CC(C)c1ccc2ncccc2c1	–	inactive
CCC(C(=O)NC(=O)NC(C)=O)c1ccccc1 (centres undefined)	–	inactive
CCC(=O)OCc1ccccc1	–	inactive
CC(C)(CCC(=O)O)C(=O)O	–	inactive
CC(=O)c1cnccn1	–	inactive
O=S(=O)(O)c1cccc2c(S(=O)(=O)O)cccc12	–	inactive
COCCOCC(OC)OC	–	inactive
NC(=O)Cc1cccc2ccccc12	–	inactive
O=C(c1ccccc1)C1(O)CCCCC1	–	inactive

SMILES	activity change, negative = cytotoxicity	Potency
CCN(C=O)CC	–	inactive
O=C1CCCCCCCCCCCCCCO1	–	inactive
CC1=NS(=O)(=O)c2cc(Cl)ccc2N1	–	inactive
CC(C)C1CCC(O)CC1 (centres undefined)	–	inactive
C=CCOCC(O)CO (centres undefined)	–	inactive
CCCCOC(=O)CCC(C)=O	–	inactive
CCOc1c(N2CCOCC2)cnn(C)c1=O	–	inactive
C1CCC2(CCCCO2)OC1	–	inactive
CC(C)[C@H]1CC[C@@H](C)CC1=O	–	inactive
c1ccc(CCc2ccccc2)cc1	–	inactive
CCOC(=O)CCC(=O)OCC	–	inactive
COC(=O)Nc1ccc(Cl)c(Cl)c1	–	inactive
C=C(C)C(=O)OCCOCCOCCOCCOC(=O)C(=C)C	–	inactive
CNCCO	–	inactive
CC1=CCC(O)(C(C)C)CC1 (centres undefined)	–	inactive
CC12CCC(C(=O)C1=O)C2(C)C (centres undefined)	–	inactive
O=CN(CCO)CCO	–	inactive
CC(=O)C1CCCCC1=O (centres undefined)	–	inactive
CN1C(C)(C)CC(O)CC1(C)C	–	inactive

Biological target: Nuclear receptor subfamily 1 group I member 2 (Homo sapiens) (UniProt O75469)
Sequence (O75469 whole entry, looked up): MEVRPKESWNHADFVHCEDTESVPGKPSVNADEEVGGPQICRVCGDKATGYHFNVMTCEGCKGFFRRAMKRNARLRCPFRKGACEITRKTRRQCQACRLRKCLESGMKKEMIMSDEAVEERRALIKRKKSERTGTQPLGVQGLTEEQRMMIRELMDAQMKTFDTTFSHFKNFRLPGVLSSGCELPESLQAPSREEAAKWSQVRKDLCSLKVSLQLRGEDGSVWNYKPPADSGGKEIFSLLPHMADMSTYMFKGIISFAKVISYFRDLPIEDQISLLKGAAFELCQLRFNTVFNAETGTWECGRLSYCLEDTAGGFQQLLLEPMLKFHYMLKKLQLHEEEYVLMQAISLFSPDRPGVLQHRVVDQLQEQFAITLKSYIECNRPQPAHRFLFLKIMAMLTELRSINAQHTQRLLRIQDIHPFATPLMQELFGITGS
Test: Human pregnane X receptor (PXR) small molecule agonists, qHTS assay (AID 1346982); further: nearly all actives have a fitted effect of over 35% in size; further: potency means the concentration at half of the fitted maximal effect
Details: PXR-Luc HepG2, CYP3A4 luciferase reporter, 24 h; series mostly up to 92.4 µM
Method in brief: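 We seeded PXR-Luc HepG2 cells in assay medium containing 5% charcoal-stripped FBS, added compounds 5 hr later, incubated 24 hr, and read luminescence with ONE-Glo reagent.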

SMILES	activation	Potency
Cc1cc(C)c(N=Nc2c(O)c(S(=O)(=O)O)cc3cc(S(=O)(=O)O)ccc23)cc1C	-9.92% [at 8.39 µM] (inactive)	–
c1ccc(Cc2ccccc2)cc1	–	inactive
CC1(C)[C@@H]2CC[C@@]1(C)[C@H](O)C2	–	inactive
O=C(CO)[C@@H](O)[C@H](O)[C@@H](O)CO	–	inactive
CC1(C)OC[C@@H](COC(=O)CCc2ccc(OC[C@@H](O)CNCCNC(=O)N3CCOCC3)cc2)O1	–	inactive
O=C(CO)[C@@H](O)[C@H](O)[C@H](O)CO	–	inactive
O=[N+]([O-])c1cncn1CCN1CCOCC1	–	inactive
CC(C)=CCC/C(C)=C/C#N	–	inactive
Cc1ccccc1N=C(N)N=C(N)N	–	inactive
Nc1ccn([C@@H]2O[C@H](CO)[C@@H](O)[C@@H]2O)c(=O)n1	–	inactive
CC(C)c1ccc2ncccc2c1	–	inactive
CCC(C(=O)NC(=O)NC(C)=O)c1ccccc1 (centres undefined)	–	inactive
CCC(=O)OCc1ccccc1	–	inactive
CC(C)(CCC(=O)O)C(=O)O	–	inactive
CC(=O)c1cnccn1	–	inactive
O=S(=O)(O)c1cccc2c(S(=O)(=O)O)cccc12	–	inactive
COCCOCC(OC)OC	–	inactive
NC(=O)Cc1cccc2ccccc12	–	inactive
O=C(c1ccccc1)C1(O)CCCCC1	–	inactive

SMILES	activation	Potency
CCN(C=O)CC	–	inactive
O=C1CCCCCCCCCCCCCCO1	–	inactive
CC1=NS(=O)(=O)c2cc(Cl)ccc2N1	–	inactive
CC(C)C1CCC(O)CC1 (centres undefined)	–	inactive
C=CCOCC(O)CO (centres undefined)	–	inactive
CCCCOC(=O)CCC(C)=O	–	inactive
CCOc1c(N2CCOCC2)cnn(C)c1=O	–	inactive
C1CCC2(CCCCO2)OC1	–	inactive
CC(C)[C@H]1CC[C@@H](C)CC1=O	–	inactive
c1ccc(CCc2ccccc2)cc1	–	inactive
CCOC(=O)CCC(=O)OCC	–	inactive
COC(=O)Nc1ccc(Cl)c(Cl)c1	–	60.8 µM (active)
C=C(C)C(=O)OCCOCCOCCOCCOC(=O)C(=C)C	–	inactive
CNCCO	–	inactive
CC1=CCC(O)(C(C)C)CC1 (centres undefined)	–	inactive
CC12CCC(C(=O)C1=O)C2(C)C (centres undefined)	–	inactive
O=CN(CCO)CCO	–	inactive
CC(=O)C1CCCCC1=O (centres undefined)	–	inactive
CN1C(C)(C)CC(O)CC1(C)C	–	inactive
